How the values were obtained:
Test in all cases: log2 ratio of Biotin-Ahx-Ub-VS probe labelling (fragment/DMSO); higher = less target engagement (more negative = stronger competition), active = hit call of the paper (q ≤ 0.05, log2 ratio ≤ -1)
Details in all cases: compound concentration: 200 uM; treatment time: 3 h
USP34 = USP34 (UniProt Q70CQ2)
Outline: (§1)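 Using Biotin-Ahx-Ub-VS at 0.5 µM final for 1 h, DUBs were labelled in HEK293T lysate (495 µg per sample) that had first been treated in triplicate with fragment at 200 µM or vehicle for 3 h. NeutrAvidin enrichment, LysC and trypsin digestion and diaPASEF LC-MS/MS followed. Spectronaut label-free quantities were global-median-normalised. Values are average log2 fragment/vehicle ratios by unpaired t-test, using proteins with ≥2 unique peptides.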

USP36 = target: T1, USP36 (UniProt Q9P275)
T1 sequence (whole entry): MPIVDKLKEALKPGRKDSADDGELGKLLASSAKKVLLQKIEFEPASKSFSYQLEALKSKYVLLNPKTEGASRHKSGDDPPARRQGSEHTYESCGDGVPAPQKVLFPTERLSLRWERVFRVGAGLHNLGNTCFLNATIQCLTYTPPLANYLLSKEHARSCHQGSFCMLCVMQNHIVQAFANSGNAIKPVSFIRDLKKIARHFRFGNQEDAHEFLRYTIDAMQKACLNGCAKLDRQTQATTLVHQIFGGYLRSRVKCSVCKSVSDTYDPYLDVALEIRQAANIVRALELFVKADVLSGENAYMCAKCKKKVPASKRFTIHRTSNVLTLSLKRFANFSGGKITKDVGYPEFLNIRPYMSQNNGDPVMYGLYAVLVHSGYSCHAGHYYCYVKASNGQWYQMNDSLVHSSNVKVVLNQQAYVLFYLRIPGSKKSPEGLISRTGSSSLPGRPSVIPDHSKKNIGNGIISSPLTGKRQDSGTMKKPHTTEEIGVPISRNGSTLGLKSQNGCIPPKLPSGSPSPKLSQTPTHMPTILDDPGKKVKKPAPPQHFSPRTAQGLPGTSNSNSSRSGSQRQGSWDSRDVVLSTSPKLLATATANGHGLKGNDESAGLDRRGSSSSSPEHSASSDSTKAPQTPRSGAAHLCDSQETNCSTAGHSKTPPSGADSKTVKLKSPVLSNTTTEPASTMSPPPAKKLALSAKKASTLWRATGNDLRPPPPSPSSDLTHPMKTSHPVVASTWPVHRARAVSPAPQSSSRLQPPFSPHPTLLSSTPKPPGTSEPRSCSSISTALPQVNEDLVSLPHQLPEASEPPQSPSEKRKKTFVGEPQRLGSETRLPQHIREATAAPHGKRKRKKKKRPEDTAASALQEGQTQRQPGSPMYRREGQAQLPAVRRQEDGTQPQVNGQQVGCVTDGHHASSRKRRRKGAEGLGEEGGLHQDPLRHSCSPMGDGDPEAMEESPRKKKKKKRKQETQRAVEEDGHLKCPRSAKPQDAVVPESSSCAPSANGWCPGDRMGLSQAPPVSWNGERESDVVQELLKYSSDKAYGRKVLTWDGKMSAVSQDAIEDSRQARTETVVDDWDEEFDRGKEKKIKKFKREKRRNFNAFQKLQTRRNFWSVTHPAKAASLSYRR
Outline: as §1

USP38 = target: T2, USP38 (UniProt Q8NB14)
T2 sequence (whole entry): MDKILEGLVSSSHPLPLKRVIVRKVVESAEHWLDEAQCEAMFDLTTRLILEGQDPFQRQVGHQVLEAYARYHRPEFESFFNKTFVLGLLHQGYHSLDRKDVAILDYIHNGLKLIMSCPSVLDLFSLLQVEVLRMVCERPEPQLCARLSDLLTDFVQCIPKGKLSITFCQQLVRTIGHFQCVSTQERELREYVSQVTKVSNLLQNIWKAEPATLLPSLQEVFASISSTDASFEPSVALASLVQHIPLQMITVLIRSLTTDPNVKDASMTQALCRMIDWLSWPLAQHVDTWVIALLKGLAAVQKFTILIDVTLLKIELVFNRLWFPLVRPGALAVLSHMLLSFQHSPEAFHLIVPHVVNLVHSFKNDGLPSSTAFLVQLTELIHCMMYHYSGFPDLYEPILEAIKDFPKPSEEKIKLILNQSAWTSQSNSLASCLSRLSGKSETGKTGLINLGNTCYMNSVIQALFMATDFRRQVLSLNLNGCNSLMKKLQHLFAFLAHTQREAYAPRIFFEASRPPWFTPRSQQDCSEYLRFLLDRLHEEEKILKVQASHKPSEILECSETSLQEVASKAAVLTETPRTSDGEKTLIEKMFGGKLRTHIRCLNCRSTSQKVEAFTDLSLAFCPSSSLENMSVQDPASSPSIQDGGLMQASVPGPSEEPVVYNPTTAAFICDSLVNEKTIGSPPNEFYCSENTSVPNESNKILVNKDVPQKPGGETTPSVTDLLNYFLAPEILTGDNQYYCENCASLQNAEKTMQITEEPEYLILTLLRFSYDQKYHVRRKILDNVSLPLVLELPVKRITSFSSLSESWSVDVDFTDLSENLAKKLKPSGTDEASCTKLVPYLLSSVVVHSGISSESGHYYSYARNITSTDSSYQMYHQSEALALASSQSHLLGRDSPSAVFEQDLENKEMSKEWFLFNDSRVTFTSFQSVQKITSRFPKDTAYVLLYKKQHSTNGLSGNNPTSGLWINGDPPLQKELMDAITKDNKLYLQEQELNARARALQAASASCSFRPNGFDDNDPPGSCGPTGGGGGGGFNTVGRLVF
Outline: as §1

USP39 = target: T3, USP39 (UniProt Q53GS9)
T3 sequence (whole entry): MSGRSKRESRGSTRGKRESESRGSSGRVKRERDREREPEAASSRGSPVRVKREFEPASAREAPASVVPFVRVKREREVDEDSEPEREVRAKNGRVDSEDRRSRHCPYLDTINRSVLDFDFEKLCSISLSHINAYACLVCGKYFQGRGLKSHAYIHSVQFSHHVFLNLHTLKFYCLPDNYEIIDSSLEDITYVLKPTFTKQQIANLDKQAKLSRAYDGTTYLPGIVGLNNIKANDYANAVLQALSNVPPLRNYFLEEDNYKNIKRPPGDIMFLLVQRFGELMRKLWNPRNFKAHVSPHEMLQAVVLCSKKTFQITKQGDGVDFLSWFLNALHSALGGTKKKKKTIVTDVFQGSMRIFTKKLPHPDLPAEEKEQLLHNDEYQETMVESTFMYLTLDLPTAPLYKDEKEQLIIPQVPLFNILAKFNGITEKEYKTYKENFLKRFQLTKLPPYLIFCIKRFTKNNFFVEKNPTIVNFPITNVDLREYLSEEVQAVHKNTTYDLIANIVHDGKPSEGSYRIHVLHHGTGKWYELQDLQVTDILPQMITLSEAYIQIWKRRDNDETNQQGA
Outline: as §1

USP4 = target: T4, USP4 (UniProt Q13107)
T4 sequence (whole entry): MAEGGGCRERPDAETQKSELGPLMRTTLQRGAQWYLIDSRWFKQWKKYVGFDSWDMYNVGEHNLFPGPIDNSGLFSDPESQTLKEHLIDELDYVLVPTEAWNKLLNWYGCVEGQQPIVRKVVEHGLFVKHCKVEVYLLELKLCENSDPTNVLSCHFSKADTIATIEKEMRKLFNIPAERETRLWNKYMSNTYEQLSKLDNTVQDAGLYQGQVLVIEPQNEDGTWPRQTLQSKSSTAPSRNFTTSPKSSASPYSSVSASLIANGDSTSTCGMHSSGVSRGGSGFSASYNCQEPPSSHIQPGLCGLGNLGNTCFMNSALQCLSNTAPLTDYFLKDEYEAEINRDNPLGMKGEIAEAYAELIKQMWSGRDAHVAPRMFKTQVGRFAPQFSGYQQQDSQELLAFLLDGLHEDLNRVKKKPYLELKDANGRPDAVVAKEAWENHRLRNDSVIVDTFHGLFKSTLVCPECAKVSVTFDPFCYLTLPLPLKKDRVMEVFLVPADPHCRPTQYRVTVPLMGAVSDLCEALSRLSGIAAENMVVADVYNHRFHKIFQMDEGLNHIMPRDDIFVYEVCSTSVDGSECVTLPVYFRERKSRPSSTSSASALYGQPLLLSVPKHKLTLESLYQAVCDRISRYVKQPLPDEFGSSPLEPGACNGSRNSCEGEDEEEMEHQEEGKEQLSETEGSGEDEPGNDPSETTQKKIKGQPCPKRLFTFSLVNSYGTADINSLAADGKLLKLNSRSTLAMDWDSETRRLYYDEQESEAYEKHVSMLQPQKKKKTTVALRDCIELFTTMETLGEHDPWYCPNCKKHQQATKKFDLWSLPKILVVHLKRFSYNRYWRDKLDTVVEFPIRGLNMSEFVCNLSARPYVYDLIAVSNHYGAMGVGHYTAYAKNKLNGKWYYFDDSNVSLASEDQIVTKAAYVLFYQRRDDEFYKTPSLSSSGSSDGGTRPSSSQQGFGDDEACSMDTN
Outline: as §1

Measured: log2 ratio of Biotin-Ahx-Ub-VS probe labelling

USP34, sequence (Q70CQ2 whole entry, the tested form may be a part): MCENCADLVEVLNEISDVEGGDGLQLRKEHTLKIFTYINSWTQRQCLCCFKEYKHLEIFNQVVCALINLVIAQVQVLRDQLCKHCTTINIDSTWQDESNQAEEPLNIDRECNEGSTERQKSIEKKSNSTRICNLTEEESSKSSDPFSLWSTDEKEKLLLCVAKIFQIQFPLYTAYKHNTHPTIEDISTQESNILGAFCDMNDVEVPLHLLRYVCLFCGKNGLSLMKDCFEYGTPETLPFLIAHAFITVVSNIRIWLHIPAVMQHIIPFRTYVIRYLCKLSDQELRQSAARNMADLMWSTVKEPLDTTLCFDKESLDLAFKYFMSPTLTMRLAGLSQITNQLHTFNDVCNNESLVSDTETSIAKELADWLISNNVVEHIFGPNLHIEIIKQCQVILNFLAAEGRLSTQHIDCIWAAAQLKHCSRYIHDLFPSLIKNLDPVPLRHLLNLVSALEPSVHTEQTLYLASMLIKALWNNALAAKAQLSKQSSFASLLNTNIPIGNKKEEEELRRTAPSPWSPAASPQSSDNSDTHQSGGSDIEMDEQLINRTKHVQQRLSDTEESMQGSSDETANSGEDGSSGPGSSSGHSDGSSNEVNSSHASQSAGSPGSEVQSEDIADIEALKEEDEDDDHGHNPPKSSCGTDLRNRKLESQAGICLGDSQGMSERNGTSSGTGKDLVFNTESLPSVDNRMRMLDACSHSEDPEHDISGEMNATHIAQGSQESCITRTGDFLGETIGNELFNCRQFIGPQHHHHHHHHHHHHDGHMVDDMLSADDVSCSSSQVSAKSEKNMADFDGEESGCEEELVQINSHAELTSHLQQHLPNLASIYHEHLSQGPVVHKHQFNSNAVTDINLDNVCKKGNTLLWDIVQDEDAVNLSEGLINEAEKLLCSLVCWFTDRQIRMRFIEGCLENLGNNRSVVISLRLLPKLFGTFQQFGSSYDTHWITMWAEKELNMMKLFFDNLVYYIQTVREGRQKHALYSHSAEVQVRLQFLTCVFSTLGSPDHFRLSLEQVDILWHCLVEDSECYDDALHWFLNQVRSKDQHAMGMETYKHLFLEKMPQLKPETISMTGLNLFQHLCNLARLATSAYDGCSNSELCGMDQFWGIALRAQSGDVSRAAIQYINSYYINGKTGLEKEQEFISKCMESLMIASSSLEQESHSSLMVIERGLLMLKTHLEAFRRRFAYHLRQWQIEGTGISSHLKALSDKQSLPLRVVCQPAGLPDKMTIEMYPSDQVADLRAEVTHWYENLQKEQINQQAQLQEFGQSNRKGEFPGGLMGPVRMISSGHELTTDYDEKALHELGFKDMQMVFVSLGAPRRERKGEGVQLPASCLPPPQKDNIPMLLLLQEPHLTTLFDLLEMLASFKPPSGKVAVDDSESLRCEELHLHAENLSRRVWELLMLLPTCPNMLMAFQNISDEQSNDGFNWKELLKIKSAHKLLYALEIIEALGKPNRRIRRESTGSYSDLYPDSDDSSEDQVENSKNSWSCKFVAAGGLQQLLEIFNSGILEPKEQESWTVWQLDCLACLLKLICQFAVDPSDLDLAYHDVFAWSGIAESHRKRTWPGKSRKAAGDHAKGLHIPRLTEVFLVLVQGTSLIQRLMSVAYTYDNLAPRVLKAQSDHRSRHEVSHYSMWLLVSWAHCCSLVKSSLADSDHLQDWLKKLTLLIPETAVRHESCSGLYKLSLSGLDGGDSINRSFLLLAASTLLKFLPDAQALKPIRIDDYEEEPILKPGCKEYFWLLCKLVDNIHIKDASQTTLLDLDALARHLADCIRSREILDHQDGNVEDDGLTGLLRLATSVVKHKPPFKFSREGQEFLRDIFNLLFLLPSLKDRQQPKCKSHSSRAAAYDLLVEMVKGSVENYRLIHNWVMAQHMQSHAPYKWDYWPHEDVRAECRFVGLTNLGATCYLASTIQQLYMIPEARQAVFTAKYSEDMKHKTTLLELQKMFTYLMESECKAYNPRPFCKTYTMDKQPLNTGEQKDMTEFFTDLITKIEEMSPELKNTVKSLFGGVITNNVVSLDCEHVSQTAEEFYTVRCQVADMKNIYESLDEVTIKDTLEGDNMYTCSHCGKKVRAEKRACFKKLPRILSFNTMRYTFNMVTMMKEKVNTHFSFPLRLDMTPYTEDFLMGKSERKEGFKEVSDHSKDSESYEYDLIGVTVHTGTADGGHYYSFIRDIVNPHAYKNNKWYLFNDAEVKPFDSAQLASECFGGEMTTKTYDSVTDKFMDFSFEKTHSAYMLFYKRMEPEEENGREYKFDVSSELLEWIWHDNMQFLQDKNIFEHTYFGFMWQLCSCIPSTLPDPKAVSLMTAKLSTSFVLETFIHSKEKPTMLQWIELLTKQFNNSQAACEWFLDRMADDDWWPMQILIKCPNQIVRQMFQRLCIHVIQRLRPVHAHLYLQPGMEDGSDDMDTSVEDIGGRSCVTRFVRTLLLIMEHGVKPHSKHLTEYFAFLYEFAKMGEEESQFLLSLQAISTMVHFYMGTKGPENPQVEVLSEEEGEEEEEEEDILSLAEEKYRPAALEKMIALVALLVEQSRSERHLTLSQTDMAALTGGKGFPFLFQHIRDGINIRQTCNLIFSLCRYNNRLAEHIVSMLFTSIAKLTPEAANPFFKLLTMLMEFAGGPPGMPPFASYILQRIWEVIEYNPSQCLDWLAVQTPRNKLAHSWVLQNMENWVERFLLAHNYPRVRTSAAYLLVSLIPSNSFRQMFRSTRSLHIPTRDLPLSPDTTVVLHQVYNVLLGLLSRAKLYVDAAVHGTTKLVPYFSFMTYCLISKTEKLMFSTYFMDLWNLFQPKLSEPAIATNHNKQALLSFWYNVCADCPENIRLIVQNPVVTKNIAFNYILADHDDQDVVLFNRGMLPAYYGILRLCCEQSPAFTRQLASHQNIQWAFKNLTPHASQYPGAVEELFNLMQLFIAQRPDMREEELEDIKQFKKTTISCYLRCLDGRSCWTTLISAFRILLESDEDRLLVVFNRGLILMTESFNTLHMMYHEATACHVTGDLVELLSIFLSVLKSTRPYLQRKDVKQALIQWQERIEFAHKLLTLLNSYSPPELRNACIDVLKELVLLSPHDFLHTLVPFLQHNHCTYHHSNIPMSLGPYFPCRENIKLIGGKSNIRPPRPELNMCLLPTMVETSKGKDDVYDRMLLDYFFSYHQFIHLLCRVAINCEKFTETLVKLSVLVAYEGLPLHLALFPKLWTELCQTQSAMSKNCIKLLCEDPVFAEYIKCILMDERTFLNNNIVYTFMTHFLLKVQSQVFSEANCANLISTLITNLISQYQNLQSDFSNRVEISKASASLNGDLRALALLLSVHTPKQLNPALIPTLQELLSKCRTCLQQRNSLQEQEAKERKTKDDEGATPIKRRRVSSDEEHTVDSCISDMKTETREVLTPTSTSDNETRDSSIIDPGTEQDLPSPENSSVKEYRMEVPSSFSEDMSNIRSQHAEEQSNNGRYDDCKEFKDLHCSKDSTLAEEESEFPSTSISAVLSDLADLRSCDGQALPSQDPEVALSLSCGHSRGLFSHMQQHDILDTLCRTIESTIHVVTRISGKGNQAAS

O=C(CCl)Nc1ccc(F)cc1F
inactive: USP34 -0.242 | USP36 -0.306 | USP38 0.102 | USP39 0.37 | USP4 -0.0254

Reference: the supplement of paper PMC11732987, “Enantioselective OTUD7B fragment discovery through chemoproteomics screening and high-throughput optimisation” (Communications Chemistry, 2025)
